PubChem BioAssay AID1626 (SRMLSC, 2009)
The campaign covered roughly 220,000 compounds. About 2,000 (0.91%) were called active. Roughly 2% stayed inconclusive and do not appear here. Cut-off read from the data, not from the text of the source: inconclusive = inhibition above about 80% without an active follow-up result; inactive = below that; test concentration not stated here. Only a sample is shown. Potency and affinity values are given separately.

test: M. tuberculosis H37Rv growth inhibitors, H37Rv strain (AID 1626); conditions: hits give high values, concentration not given here;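 note: bacteria incubated seven days before Alamar blue readout; 0% = bacteria only wells and 100% = bacteria with antibiotic wells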

| SMILES | inhibition |
| --- | --- |
| CC(C)N1C(=O)c2ccc(C(=O)O)cc2C1=O | 2.62% (inactive) |
| CCOC(=O)C1=C(C)NC(=S)N(C=O)C1c1ccccc1 (stereo not drawn) | 6.03% (inactive) |
| Cc1ccc(SCC(=O)NCc2cccnc2)cc1 | -4.12% (inactive) |
| O=c1[nH]c2ccccc2c2nc3ccccn3c12 | -1.5% (inactive) |
| O=c1[nH]c2ccccc2c(O)c1O | -3.51% (inactive) |
| Cc1ccc(-c2nc(CS(=O)CC(=O)NCc3ccccc3)c(C)o2)cc1 (stereo not drawn) | 3.18% (inactive) |
| O=C(Nc1ccc(Nc2ccccc2)cc1)C1CC1 | -4.99% (inactive) |
| CS(=O)(=O)N1CCC(C(=O)Nc2ccc(Oc3ccccc3)cc2)CC1 | 2.66% (inactive) |
| COc1ccc(NC(=O)C2CCCO2)cc1 (stereo not drawn) | -10% (inactive) |
| O=C(Nc1ccc(Oc2ccc(NC(=O)C3CCCO3)cc2)cc1)C1CCCO1 (stereo not drawn) | -8.27% (inactive) |
| O=C(Nc1ccc(N2CCOCC2)cc1)C1CC1 | -4.12% (inactive) |
| O=C(Nc1ccc(Cc2ccc(NC(=O)C3CC3)cc2)cc1)C1CC1 | 7.74% (inactive) |
| O=C(CCc1n[nH]c(=O)[nH]c1=O)N1CCCCC1 | -1.04% (inactive) |
| COc1cc(C(O)P(=O)(OCC(C)C)c2ccc(N(C)C)cc2)cc(OC)c1OC (stereo not drawn) | -2.15% (inactive) |
| CCCc1[nH]nc2c1C(c1ccc(OCCN3CCOCC3)c(OC)c1)C(C#N)=C(N)O2 (stereo not drawn) | -0.42% (inactive) |
| CCC(CO)Nc1nc(CN2CCCCC2)nc2scc(-c3ccccc3)c12 (stereo not drawn) | 7.81% (inactive) |
| CN1CCN(c2nc(-c3cccnc3)nc3scc(-c4ccccc4)c23)CC1 | -0.01% (inactive) |
| CC1CCCN(c2nc(-c3cccnc3)nc3scc(-c4ccccc4)c23)C1 (stereo not drawn) | 10.2% (inactive) |
| OCC1CCCN(c2nc(CN3CCCCC3)nc3scc(-c4ccccc4)c23)C1 (stereo not drawn) | 1.65% (inactive) |
| CCCn1nc(C(=O)Nc2nnc(CC)s2)c2ccccc2c1=O | -9.02% (inactive) |
| CC1CN(C(=O)N(C)C)CCN1C(=O)N(C)C (stereo not drawn) | -15.9% (inactive) |
| CC(=O)c1c(-c2ccc(Cl)cc2Cl)noc1C | 2.75% (inactive) |
| COc1cc(NC(=O)c2ccc(OC)c([N+](=O)[O-])c2)ccc1NC(=O)c1ccco1 | -4.07% (inactive) |
| COc1ccccc1NC(=S)N(Cc1ccco1)Cc1cc2cc(C)c(C)cc2[nH]c1=O | 6.98% (inactive) |
| Cc1ccc(S(=O)(=O)Nc2nc3cc(C)c(C)cc3[nH]2)cc1 | 8.1% (inactive) |

| SMILES | inhibition |
| --- | --- |
| Cn1c(SCC(=O)N2CCCC2)nc2ccccc21 | 3.37% (inactive) |
| CCCn1cc(NC(=O)c2cc3n(n2)C(C(F)(F)F)CC(c2ccccc2)N3)cn1 (stereo not drawn) | 0.85% (inactive) |
| Cc1c(CNC(=O)c2cnn3c2NC(c2ccccc2)CC3C(F)(F)F)cnn1C (stereo not drawn) | -9.25% (inactive) |
| O=C(NCc1cccc(Cl)c1)c1cnn2c1NC(c1ccco1)CC2C(F)(F)F (stereo not drawn) | 6.69% (inactive) |
| Cc1nn(C)cc1CNC(=O)c1cnn2c1NC(c1ccc(Br)cc1)CC2C(F)(F)F (stereo not drawn) | 3.8% (inactive) |
| O=C(O)c1cc2n(n1)C(C(F)(F)F)CC(c1ccccc1)N2 (stereo not drawn) | -8.1% (inactive) |
| O=C(NCc1ccco1)c1cnn2c1NC(c1ccccc1)CC2C(F)(F)F (stereo not drawn) | 2.86% (inactive) |
| O=C(NCc1ccco1)c1cc2n(n1)C(C(F)(F)F)CC(c1ccc(Br)cc1)N2 (stereo not drawn) | 74.2% (inactive) |
| O=C(NCc1ccco1)c1cc2n(n1)C(C(F)(F)F)CC(c1ccc(F)cc1)N2 (stereo not drawn) | 42% (inactive) |
| Nc1nnc(CCCCCCCCCCc2nnc(N)s2)s1 | -1.56% (inactive) |
| CC(C)(C)n1nc2c(c1NC(=O)COc1ccc(Cl)cc1)CS(=O)(=O)C2 | 1.01% (inactive) |
| CCN(C(=O)COC(=O)/C=C/c1ccc(S(=O)(=O)N2CCc3ccccc32)cc1)C1CCS(=O)(=O)C1 (stereo not drawn) | -3.11% (inactive) |
| Cc1c(Cl)cccc1S(=O)(=O)N1CCC(C(=O)NNC(=O)C2CC2)CC1 | 0.53% (inactive) |
| CCOC(=O)c1c(C)[nH]c(C(C)=O)c1C | -0.35% (inactive) |
| COC(=O)c1ccc(C2C(C(C)=O)=C(O)C(=O)N2CCO)cc1 (stereo not drawn) | -1.96% (inactive) |
| COc1cccc(NC(=O)N[C@@H](Cc2ccccc2)C(=O)O)c1 | 1.84% (inactive) |
| CN(C)c1ccnc(SCc2ccccc2Cl)c1C#N | 11.8% (inactive) |
| Cc1ccc(C2CC(C(F)(F)F)n3ncc(C(N)=O)c3N2)cc1 (stereo not drawn) | -4.41% (inactive) |
| COc1cccc(C2CC(C(F)(F)F)n3ncc(C(=O)NCc4ccco4)c3N2)c1 (stereo not drawn) | 3.27% (inactive) |
| Nc1nc(Cn2nnc(-c3ccccc3Cl)n2)nc(N2CCOCC2)n1 | -0.22% (inactive) |
| COc1ccc(Cl)cc1C(=O)NNC(=O)CCNC(C)=O | -6.02% (inactive) |
| O=C1CS/C(=C/C(=O)c2ccccc2)N1 | -2.65% (inactive) |
| Cc1ccc(C(=O)/C=C2/NC(=O)CS2)cc1 | -4.36% (inactive) |
| COC(=O)CN1C(=S)N(c2ccc(OC)cc2)C(=O)/C1=C/c1cccs1 | 4.42% (inactive) |
| c1ccc(Cc2nnc(N3CCOCC3)c3ccccc23)cc1 | -4.25% (inactive) |

| SMILES | inhibition |
| --- | --- |
| CN(C)S(=O)(=O)c1cc(C(=O)NCc2ccccc2)c(Cl)cc1Cl | -5.51% (inactive) |
| COc1ccc(CCN(C)C(=O)c2ccc(S(=O)(=O)NCc3ccco3)cc2)cc1OC | 2.54% (inactive) |
| CC1=C2C3OC(=O)C(C)[C@@H]3CC[C@](C)(O)C2C2C3C4C5(C12)[C@H]1OC(=O)[C@@H](C)C1CC[C@]4(C)O[C@]5(C)[C@@H]3O (stereo partly drawn) | 17.2% (inactive) |
| Cc1nc2cc3sc(C)nc3cc2s1 | -1.33% (inactive) |
| Nc1ccc(-c2nc3ccc(N)cc3s2)cc1 | -3.52% (inactive) |
| CCc1ccccc1NC(=O)CSC1=C(C#N)C(c2ccc3c(c2)OCO3)C2=C(CCCC2=O)N1 (stereo not drawn) | 4.73% (inactive) |
| CCN(CC)CCCNc1nc2cc(OC)c(OC)cc2c2nc(-c3cccnc3)nn12 | 7.65% (inactive) |
| CCN(CC)CCNc1nc2cc(OC)c(OC)cc2c2nc(-c3ccccc3)nn12 | 75% (inactive) |
| CC(C)C(NS(=O)(=O)c1cccs1)C(=O)N(C)Cc1ccccc1 (stereo not drawn) | -0.19% (inactive) |
| Cc1cc(NC(=O)CSc2nnc(C3CC3)n2N)c([N+](=O)[O-])cc1C | -1.15% (inactive) |
| CCCCCCCn1c2c(c(=N)c3c1CCC3)CCCC2 | 13.8% (inactive) |
| CCCCCCCn1c2c(c(=N)c3ccccc31)CCC2 | 9.19% (inactive) |
| CCCCn1c2c(c(=N)c3c1CCC3)CCC2 | -7.84% (inactive) |
| CCCCCCCCCn1c2c(c(=N)c3c1CCC3)CCC2 | 56.5% (inactive) |
| CCCCCn1c2c(c(=N)c3ccccc31)CCC2 | 7.75% (inactive) |
| CCCCCCn1c2c(c(=N)c3c1CCC3)CCC2 | 1.15% (inactive) |
| COC(=O)Cc1c(O)ccn(C2CC2)c1=O | -1.41% (inactive) |
| CC(C)C(NS(=O)(=O)c1cccs1)C(=O)NCc1ccccc1Cl (stereo not drawn) | -0.44% (inactive) |
| Cn1c(SCC(=O)N2CCCc3ccccc32)nnc1-c1cccs1 | 11.9% (inactive) |
| COc1cc(NC(=O)c2ccccc2)c(OC)cc1NC(=O)CN1CCCCC1 | 25.5% (inactive) |
| COc1cc(NC(=O)c2ccc(Cl)cc2)c(OC)cc1NC(=O)CN1CCOCC1 | -0.92% (inactive) |
| Cc1cc(NC(=O)c2cc(-c3ccccc3)on2)no1 | -3.83% (inactive) |
| CCOC(=O)CC(=O)CSc1nc(C)cc(-c2cccnc2)c1C#N | 0.1% (inactive) |
| CN(C)CCCNc1nc2sc3c(c2c(=O)n1CCc1ccccc1)CCCCC3 | 76.4% (inactive) |
| CCn1c(=O)n(CCc2ccccc2)c(=O)c2c3c(sc21)CCCC3 | 0.77% (inactive) |

| SMILES | inhibition |
| --- | --- |
| CN(C)CCCn1c(=O)n(Cc2ccco2)c(=O)c2c3c(sc21)CCCCC3 | -6.11% (inactive) |
| O=c1c2c3c(sc2nc(NCCO)n1CCc1ccccc1)CCCCC3 | 5.74% (inactive) |
| CC1=C(C(=O)Nc2ccccc2)C(c2ccccn2)n2nc(CCCO)nc2N1 (stereo not drawn) | 2.92% (inactive) |
| Cn1c(Sc2ccc(C(F)(F)F)cc2[N+](=O)[O-])nnc1-c1ccccc1 | 0.5% (inactive) |
| CCc1ccc(CNCc2cccs2)cc1 | -12.3% (inactive) |
| CCc1nc(NCCc2ccccn2)c2nnn(Cc3ccccc3F)c2n1 | 7.39% (inactive) |
| CCN1CCN(CCCNC(=O)c2ccc(/C=C3/Sc4ccccc4N(Cc4ccccc4F)C3=O)cc2)CC1 | 1.17% (inactive) |
| CN1CCN(CCCNC(=O)c2ccc(/C=C3\Sc4ccccc4N(Cc4ccccc4F)C3=O)cc2)CC1 | 33.6% (inactive) |
| NC(N)=NS(=O)(=O)c1ccc(NC(=S)NC(=O)/C=C/c2cccs2)cc1 | 3.44% (inactive) |
| CCOC(=O)c1c(-c2ccncc2)csc1N | 9.94% (inactive) |
| c1cc(-c2ccncc2)ccn1 | 2.83% (inactive) |
| O=C(NC(=S)Nc1ccccc1[N+](=O)[O-])c1ccccc1Cl | -1.52% (inactive) |
| O=C(Nc1ccccc1)OCCCc1ccccc1 | 5.86% (inactive) |
| COc1ccc(C2C=C(C34CC5CC(CC(C5)C3)C4)NC(=S)N2)cc1 (stereo not drawn) | 1.23% (inactive) |
| COC(=O)c1sc2cnccc2c1N | -1.77% (inactive) |
| COC(=O)CSc1[nH]c(=O)cc(C)c1C#N | -7.37% (inactive) |
| COC(=O)CSc1nc(-c2cccs2)ccc1C#N | -2.21% (inactive) |
| COC(=O)CSc1nc(C)cc(C)c1C#N | -8.05% (inactive) |
| COC(=O)CSc1nc2cc(C)ccc2cc1C#N | -2.11% (inactive) |
| COC(=O)c1sc2ccccc2c1N | 2.95% (inactive) |
| COc1cc(SC)ccc1C(=O)OCC(=O)NC1CC1 | 2.29% (inactive) |
| CCOC(=O)CSc1snnc1C | -2.01% (inactive) |
| CN(c1ccccc1)S(=O)(=O)c1cccc(Cl)c1Cl | -4.92% (inactive) |
